About 3,800 (1%) of roughly 370,000 compounds were called active. What follows is part of a selection rich in actives, with near analogues and random picks from the rest. Unmarked numbers belong to inactive results. Rule as the data show it: active = activation above about 7.8%; inactive = the rest.

This test is described as follows: SMARCA2 (BRM) function activators, primary screen, cell-based, luminescence, high throughput (AID 652017).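 Also: 0% = vehicle wells and 100% = reference activator wells.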 Particulars: MG213 cells, MMTV-luciferase reporter, dexamethasone, overnight; at 9.1 µM; active compounds read high. On the technique in general: Reporter assays use an easily measured gene product as a stand-in for the process of interest.
On to `Cc1cc(Br)cn2c(Cc3ccccc3C(F)(F)F)c(-c3ccc(Cl)cc3)nc12`, for which the activation was 3.06%.

For `CCOC(=O)Cc1cc(=O)[nH]c(/N=C(\N)Nc2ccc(OC)cc2)n1`, the activation is -2.87%.

Take `CC1CCCCC1NC(=O)CCS(=O)(=O)c1ccc2c(c1)NC(=O)CO2` (configuration not stated): the activation was -2.77%.

In the case of `COC(=O)C[C@@H]1CC[C@@H]2[C@H](COc3ccc(NC(=O)c4cccc(F)c4)cc3C(=O)N2C)O1`, the activation was -3.28%.

Regarding `COc1ccc(C(=O)CSc2nnc(-c3cnccn3)n2-c2ccc(C)cc2)cc1`, the activation was -2.56%.

Turning to `COc1cccc(CSc2nnc(-c3cccnc3)n2Cc2ccccc2)c1`, the activation is -3.94%.

Consider `CC(C)CNC(=O)OCc1cn(Cc2ccc(F)cc2)nn1`, for which the activation was -0.88%.

Turning to `O=C(NCc1ccccn1)c1cnc2sccn2c1=O`, the activation was 8.52% (active).

For the compound `Cc1cc(=O)[nH]c(SCC(=O)Nc2ccc(Cl)cc2C)n1`, the activation was -2.94%.

Turning to `COc1ccc(C)cc1N(C)C(=O)c1coc(=O)c2ccccc12`, the activation is -4.4%.

As for `CCCCSCCCNC(=O)C1CCC(CNS(=O)(=O)c2ccc(NC(C)=O)cc2)CC1` (configuration not stated), the activation was -2.92%.

Take `Cc1cc(C(=O)NNC(=S)Nc2ccccc2C)cs1`: the activation was 8.64% (active).

In the case of `Cc1ccc(N/C=C/C(=O)c2ccccc2)cc1C`, the activation was 14.5% (active).

For `O=C(c1cc(COc2ccc(F)cc2F)on1)N1CCOCC1`, the activation is 2.32%.

Consider `CC(C)Cc1nnc(NC(=O)CCC(=O)Nc2ccc3cn[nH]c3c2)s1`, for which the activation is -4%.

For `C/C(Cn1nnc2ccccc21)=N\OC(=O)c1cc(F)c(F)cc1Cl`, the activation is -0.31%.

As for `C[C@@H]1COc2cccc(N3CCCC3)c2S(=O)(=O)N1C`, the activation is -1.71%.

For `Cn1sc(=O)c2cc(S(=O)(=O)NC3CC3)ccc21`, the activation was 8.34% (active).

For the compound `O=[N+]([O-])c1ccc(CN2CC(N3CC=CC3)CS2(=O)=O)cc1` (configuration not stated), the activation was -2.21%.

Turning to `Cc1ccccc1-n1cc(CNC(=O)CC2C(=O)NCCN2C/C=C/c2ccccc2)cn1` (configuration not stated), the activation was -1.02%.

As to `Cn1c(=O)c(C(=O)Nc2ncccn2)c(O)c2ccccc21`, the activation was 2.91%.

`Cc1ccccc1CS(=O)(=O)Cc1ccc(C(=O)Nc2ccc(Cl)cc2)o1`: the activation was -8.47%.

On to `COc1cccc(N2CCN(CC(=O)N(C)Cc3ccc(F)cc3)CC2)c1`, for which the activation is -2.95%.

As to `Cc1ccc(CNC(=O)COc2ccc(S(=O)(=O)NC(C)C)cc2)cc1`, the activation was -3.1%.

In the case of `CCOC(=O)N1CCN(C(=O)C[C@H]2C[C@@]3(C(=O)OC)C(=C[C@H](C(C)(C)C)O[C@@H]3C)N(Cc3ccc(Cl)cc3Cl)C2=O)CC1`, the activation is -4.25%.

Consider `CCOc1ccc(NC(=S)N2CCC(N(C)CC3CCCO3)CC2)cc1` (configuration not stated), for which the activation is 4.49%.

As to `COc1ccc(C)cc1NC(=O)c1cc(-c2ccccc2)nc2c1cnn2C(C)C`, the activation is -4.75%.

For the compound `O=C(NCCCn1ccnc1)c1cc2c(s1)CCCC2`, the activation is -1.02%.

Turning to `COc1ccc(Sc2ccc(NC(=O)c3cccc(Cl)c3)cc2C#N)cc1`, the activation is -0.62%.

In the case of `N#Cc1c(/N=C/N2CCCC2)oc(-c2ccccc2)c1-c1ccccc1`, the activation is 1.32%.

`COC(=O)Cc1nnn2c1[C@H](C)[C@H](c1ccccc1Br)OCC2`: the activation was -2.14%.

With `O=C(Nc1ccc2c(c1)CCC2)c1ccc(Br)s1`, the activation was 9.61% (active).

For `CN(C)c1nc(=Nc2cccc(Cl)c2)ss1`, the activation was 10.5% (active).

For the compound `Cc1ccccc1CN1CCNC(=O)C1CC(=O)NCCC1=CCCCC1` (configuration not stated), the activation was 5.02%.

For `Cc1ccc2nnn(Cc3cccc(C(C)(C)C)c3O)c2c1`, the activation was -2.51%.

With `COc1cc(NC(=O)C2=C(C)OCCS2)c(Cl)cc1C(=O)NCCCN1CCCC(C)C1` (configuration not stated), the activation is -0.17%.

For the compound `COc1ccccc1Cn1c(CO)nc2ccccc21`, the activation is -2.13%.

On to `Nc1[nH]c(/C=C2/CCCCC2n2[nH]c(=O)n(-c3ccccc3)c2=O)c(Cc2ccccc2)[n+]1Cc1ccccc1` (configuration not stated), for which the activation is -4.04%.

As for `COc1ccc(CNS(=O)(=O)c2ccc(NC(=O)N3CCCCC3)cc2)cc1`, the activation was -3.18%.

On to `Cc1ccc(-c2c(C)n([O-])c3c([n+]2=O)CCC3)cc1`, for which the activation is 14.5% (active).

Take `CCN(CC)C(=O)c1sc2nc(-c3ccccc3)ccc2c1N`: the activation is 9.84% (active).

Consider `Cc1ccc(OCCCCc2c(C)n[nH]c2C)cc1`, for which the activation is -4.25%.

In the case of `Cc1ccc(S(=O)(=O)NC2CCCCCC2)cc1C(N)=O`, the activation is -2.18%.

`COc1ccc(N2CCN(CCNS(=O)(=O)c3ccc(C(C)(C)C)cc3)CC2)cc1`: the activation was 3.29%.

Take `CC(=O)c1ccc(NC(=O)c2sc3nc4n(c(=O)c3c2C)CCCCC4)cc1`: the activation was 9.72% (active).

`CCOC(=O)C1=C(C)NC2=C(C(=O)CC(C)(C)C2)C1c1ccc2c(c1)OCO2` (configuration not stated): the activation was -5.79%.

Consider `O=C(NCCc1ccco1)c1ccc(OCc2cn3ccccc3n2)cc1`, for which the activation was 6.76%.

`Cc1ccccc1C(=O)O`: the activation is -3.71%.

For the compound `C#CCCN([C@H](C(=O)OC)C(C)C)S(=O)(=O)c1ccc(F)cc1Br`, the activation was 0.37%.

On to `Cc1ccc(NC(=O)Nc2cc(C)nn2-c2ccccc2)cc1`, for which the activation is -3.87%.

For the compound `COc1ccc(Cn2c(C)c(C)c(C#N)c2NC(=O)Nc2ccc(F)cc2)cc1`, the activation was 13.3% (active).

As for `COc1ccc(-n2c(SCC(=O)Nc3ccc4c(c3)OCCO4)nnc2-c2ccc(Cl)cc2)cc1`, the activation is -0.28%.

`Cc1ccc(-n2c(SCC(=O)N3CCC(C(=O)O)CC3)nc3ccccc3c2=O)cc1C`: the activation is 9% (active).

Turning to `COC(=O)C1CN(CC(C)C)CCS(=O)(=O)N1Cc1ccc(F)cc1` (configuration not stated), the activation was 1.2%.

For the compound `Cc1cc(OC(=O)c2ccc(OC(C)C)cc2)c([N+](=O)[O-])c(=O)[nH]1`, the activation is -2.6%.

In the case of `COC(=O)[C@]12C[C@H](CC(=O)N3CCOCC3)C(=O)N(Cc3ccc(Cl)cc3Cl)C1=C[C@H](C(C)C)O[C@@H]2C1CC1`, the activation is -2.82%.

On to `CCOC(=O)[C@]12CCCC=C1N(Cc1ccc(OC)cc1)C(=O)[C@@H]2CC(=O)N1CCOCC1`, for which the activation was 1.91%.

`C=CCN(C(=O)[C@@H](CCCC)[C@@H](O)c1ccc(Cl)cc1)c1ccccc1`: the activation was -3.35%.

For `O=C(CSc1nnc(-c2ccccn2)n1-c1ccccc1)Nc1ccc2cn[nH]c2c1`, the activation is 0.38%.

For `O=S1(=O)c2ccc(Br)cc2OC[C@@H](Cc2ccccc2)N1Cc1cn(Cc2ccco2)nn1`, the activation was -0.61%.

For the compound `O=C(NCc1ccccc1Cl)C1CCCO1` (configuration not stated), the activation was -4.52%.

Take `COc1cccc(CNC(=O)[C@H]2CCCN2C(=O)[C@H]2CCCN2C(=O)c2ccc(F)cc2)c1`: the activation was -5.59%.

`CN1CCN(CCCNC(=O)c2ccc(/C=C3\Oc4ccccc4N(Cc4ccc(Cl)cc4)C3=O)cc2)CC1`: the activation was 10.6% (active).

As for `CCNC(=S)N1CCN(c2ncccn2)CC1`, the activation was 8.35% (active).

Turning to `Cc1cccc(C2C3=C(CCCC3=O)N=C3c4ccccc4C(=O)C32)c1` (configuration not stated), the activation is 1.45%.

In the case of `COCC1CCN(C(=O)C2CCC(=O)N(CC3CCCCC3)C2)CC1` (configuration not stated), the activation is -3.22%.

With `Cc1nn(Cc2ccc(Cl)c(Cl)c2)c(C)c1NC(=O)c1cc(C2CC2)on1`, the activation is -4.98%.

In the case of `COC(=O)C1CN(CCc2ccccc2)CCS(=O)(=O)N1Cc1ccc(F)cc1` (configuration not stated), the activation was 0.54%.

On to `N[C@@H](Cc1ccccc1)C(=O)N1CCC[C@@H]1C(=O)N1CCC2CCN(S(=O)(=O)c3ccccc3)CC21` (some centres not stated), for which the activation was -1.95%.

As to `O=C(Nc1cc(=O)[nH]c2ncnn12)c1ccccc1Cl`, the activation was 8.25% (active).

Regarding `CC1CCN(C(=O)c2ccc3c(=O)n4c(nc3c2)CCCCC4)CC1`, the activation was -1.07%.

As to `COc1ccc(Cn2cc(COC(=O)N(C)Cc3ccccc3)nn2)cc1`, the activation is 0.64%.

With `C=CCN1C(=O)[C@@H](CC(=O)N2CCN(C(=O)c3ccco3)CC2)[C@]2(C(=O)OC)CCCCC=C12`, the activation is -3.14%.

Consider `O=C(Nc1nc2ccc(Cl)cc2s1)c1cc(-c2ccc(Cl)cc2)nc2ccccc12`, for which the activation was -3.62%.

For `CC(=O)Nc1ccc(S(=O)(=O)N2CCN(c3ccc([N+](=O)[O-])c(NCCN4CCOCC4)c3)CC2)cc1`, the activation is -2.48%.

On to `O=S1(=O)c2ccc(N3CCN(Cc4ccccc4F)CC3)cc2Oc2ccccc2CN1Cc1cn(Cc2ccc(Cl)cc2)nn1`, for which the activation was 4.05%.

`Cc1ccc(CN2CCCCC(NC(=O)C3CCCCC3)C2=O)cc1` (configuration not stated): the activation was -2.16%.

For `COc1ccc(CC2c3cc(OC)c(OC)cc3CC[N+]2(C)CCC(=O)OCCCCCOC(=O)CC[N+]2(C)CCc3cc(OC)c(OC)cc3C2Cc2ccc(OC)c(OC)c2)cc1OC` (configuration not stated), the activation is 11.4% (active).

Take `CCC(=O)Nc1ccc2c(c1)C(=O)N(C)[C@@H]1CC[C@@H](CC(=O)NCCc3ccccc3)O[C@H]1CO2`: the activation is -2.13%.

Regarding `Cc1cc(=O)[nH]c(Nc2cccc(Br)c2)n1`, the activation was -1.71%.

For `Cc1ccc(O)c(CNc2nc3ccccc3n2C)c1`, the activation was 9.3% (active).

Turning to `N/C(=N\OC(=O)CCC1CCCCC1)c1ccccn1`, the activation was 3.7%.

Turning to `COc1ccc(/C(N)=N/OC(=O)Oc2ccccc2)cc1`, the activation was 8.42% (active).

Regarding `CCOC(=O)C1C(c2ccc(O)cc2)NC(=O)NC1(O)C(F)(F)F` (configuration not stated), the activation is -2.11%.

Take `Cn1nc(C(F)(F)F)c2cc(NC(=O)OCC(C)(C)C)sc21`: the activation is 7.24%.

On to `Nn1c(SCC(=O)N2c3ccccc3Sc3ccccc32)nnc1-c1n[nH]c2c1CCC2`, for which the activation is -2.45%.

For the compound `CCC(C)N(C)C1CCN(C(=S)Nc2ccc(OC)cc2)CC1` (configuration not stated), the activation was 8.91% (active).

Turning to `c1csc(-c2nnc(SCc3nc4ccccc4[nH]3)o2)c1`, the activation was -0.75%.

Regarding `COc1ccc(C(=O)NCC[N+](C)(C)C)cc1`, the activation is -4.72%.

Consider `CC(=O)Oc1ccc(C(=O)Nc2nccs2)cc1`, for which the activation is 9.12% (active).

With `COC(=O)C1=CN(Cc2ccc(OC)c(OC)c2)C=C(C(=O)OC)C1c1cccs1`, the activation is -1.26%.

In the case of `Cc1nc2ccccc2n1CC(=O)N/N=C/c1cccs1`, the activation is 0.43%.
